The panel holds about 79,000 compounds, 15% with a hit somewhere; the sample as a whole holds those more often. A number with no mark means an inactive call. Active and inactive are the calls of the source. No stated cut-off is given here; in the data, active means growth inhibition above about 70%; inactive means the rest.

Assay [1] in a line: NCI Yeast Anticancer Drug Screen. Data for the rad50 strain (AID 155).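 Further: 0% = growth of vehicle-only cultures of the same strain.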 The following applies: S. cerevisiae rad50 strain growth inhibition, active compounds read high. Summed up: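 Compounds were tested on a yeast strain with an engineered DNA damage repair alteration; the reported value is growth inhibition normalised to vehicle treatment.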
The nature of assay [2]: NCI Yeast Anticancer Drug Screen. Data for the mec2-1 strain (AID 157). The following applies: S. cerevisiae mec2-1 strain, active compounds read high. In a few lines: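 Yeast mec2-1 mutant treated with compound. Readout: growth inhibition vs vehicle controls.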
The nature of assay [3]: NCI Yeast Anticancer Drug Screen. Data for the sgs1 mgt1 strain (AID 161).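 Further: 0% = growth of cultures given vehicle only.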 The following applies: S. cerevisiae sgs1 mgt1 strain, active compounds read high. In a few lines:
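Read-out: growth inhibition vs vehicle controls. Cells: mutant yeast strain deficient in DNA damage repair.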

A short description of assay [4]: NCI Yeast Anticancer Drug Screen. Data for the cln2 rad14 strain (AID 165).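 Further: 0% = growth equal to vehicle treated cultures.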 The following applies: S. cerevisiae cln2 rad14 strain, active compounds read high. Summed up: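 cln2 rad14 yeast strain; compound exposure; growth inhibition read vs vehicle controls.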
The nature of assay [5]: NCI Yeast Anticancer Drug Screen. Data for the bub3 strain (AID 167). The conditions noted are these: S. cerevisiae bub3 mutant strain, active compounds read high. Summed up: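 Growth of a checkpoint-deficient yeast mutant is measured after compound exposure. Values represent inhibition relative to vehicle.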
Assay [6] can be described thus: NCI Yeast Anticancer Drug Screen. Data for the mlh1 rad18 strain (AID 175). The following applies: S. cerevisiae mlh1 rad18 strain growth inhibition, active compounds read high. In a few lines:
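Yeast w/ defined DNA-repair lesions; compound exposure; growth vs vehicle controls → % inhibition.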

The mark [7] stands for this setting: at 5.0 µM (retest, dose inferred, filed as 0.5).
Setting [8] is: at 50.0 µM (retest, dose inferred, filed as 5.0).

Turning to `O=C1C=C(c2ccccc2)OC(c2ccccc2)C1` (centres undefined), the growth inhibition was -150% in assay [1] (setting [7]); -112% in assay [1] (setting [8]); 43.1% in assay [1] (at 50.0 µM); -52% in assay [2] (setting [7]); -59% in assay [2] (setting [8]); 41.8% in assay [2] (at 50.0 µM). For the same compound, the growth inhibition in assay [3] (setting [7]) is -63%; in assay [3] (setting [8]) it was -37%; in assay [3] (at 50.0 µM) it was 15.2%; in assay [4] (setting [7]) it was -69%; in assay [4] (setting [8]), -67%; in assay [4] (at 50.0 µM), -38.4%. For the same compound, the growth inhibition in assay [5] (setting [7]) was -68%; in assay [5] (setting [8]), -25%; in assay [5] (at 50.0 µM) it was 44.1%; in assay [6] (setting [7]) it was -141%; in assay [6] (setting [8]) it was -97%; in assay [6] (at 50.0 µM), 27.3%.
With `COc1ccc(SC2=C(N(C)C)C(=O)c3ccccc3C2=O)cc1`, the growth inhibition was 2% in assay [1] (setting [7]); 85% (active) in assay [1] (setting [8]); 88.2% (active) in assay [1] (at 50.0 µM); -19% in assay [2] (setting [7]); 79% (active) in assay [2] (setting [8]); 19.8% in assay [2] (at 50.0 µM). For the same compound, the growth inhibition in assay [3] (setting [7]) is 2%; in assay [3] (setting [8]) it was 92% (active); in assay [3] (at 50.0 µM), 63.2%; in assay [4] (setting [7]) it was 54%; in assay [4] (setting [8]), 79% (active); in assay [4] (at 50.0 µM), 22.8%. The growth inhibition in assay [5] (setting [7]) was -10%; in assay [5] (setting [8]), -46%; in assay [5] (at 50.0 µM), 60%; in assay [6] (setting [7]), 11%; in assay [6] (setting [8]) it was 88% (active); in assay [6] (at 50.0 µM) it was 84.5% (active).
On to `COc1ccc2[nH]cc(C(=O)O)c2c1`, for which the growth inhibition was -4% in assay [1] (setting [7]); 55% in assay [1] (setting [8]); 38% in assay [1] (at 50.0 µM); -5% in assay [2] (setting [7]); 65% in assay [2] (setting [8]); 2.6% in assay [2] (at 50.0 µM). Moreover, the growth inhibition in assay [3] (setting [7]) was 7%; in assay [3] (setting [8]), 31%; in assay [3] (at 50.0 µM), 66.3%; in assay [4] (setting [7]), 0%; in assay [4] (setting [8]), 36%; in assay [4] (at 50.0 µM), 40%. Besides, the growth inhibition is 1% in assay [5] (setting [7]); 46% in assay [5] (setting [8]); 79.8% (active) in assay [5] (at 50.0 µM); -30% in assay [6] (setting [7]); 84% (active) in assay [6] (setting [8]); 25% in assay [6] (at 50.0 µM).
On to `Cc1ccc(S(=O)(=O)NNc2nc(N3CCOCC3)nc(N3CCOCC3)n2)cc1`, for which the growth inhibition in assay [1] (setting [7]) was 1%; in assay [1] (setting [8]) it was -4%; in assay [1] (at 50.0 µM) it was 28.1%; in assay [2] (setting [7]), 2%; in assay [2] (setting [8]), 2%; in assay [2] (at 50.0 µM) it was 15.4%. Moreover, the growth inhibition was 10% in assay [3] (setting [7]); 6% in assay [3] (setting [8]); 63% in assay [3] (at 50.0 µM); 3% in assay [4] (setting [7]); -8% in assay [4] (setting [8]); 70.6% (active) in assay [4] (at 50.0 µM). Also, the growth inhibition in assay [5] (setting [7]) is -1%; in assay [5] (setting [8]) it was -1%; in assay [5] (at 50.0 µM) it was 17.9%; in assay [6] (setting [7]), 0%; in assay [6] (setting [8]) it was -4%; in assay [6] (at 50.0 µM) it was 26.3%.
For the compound `N#CC(C(=O)CCCC(=O)Nc1ccc(Cl)cc1)c1ccccc1Cl` (centres undefined), the growth inhibition is 2% in assay [1] (setting [7]); 0% in assay [1] (setting [8]); 96.8% (active) in assay [1] (at 50.0 µM); -1% in assay [2] (setting [7]); 6% in assay [2] (setting [8]); 98% (active) in assay [2] (at 50.0 µM). In addition, the growth inhibition in assay [3] (setting [7]) is 9%; in assay [3] (setting [8]), 4%; in assay [3] (at 50.0 µM), 99% (active); in assay [4] (setting [7]), -2%; in assay [4] (setting [8]), 1%; in assay [4] (at 50.0 µM) it was 93.9% (active). Further, the growth inhibition is 1% in assay [5] (setting [7]); 30% in assay [5] (setting [8]); 99% (active) in assay [5] (at 50.0 µM); -2% in assay [6] (setting [7]); 4% in assay [6] (setting [8]); 96.7% (active) in assay [6] (at 50.0 µM).
As for `Cn1c(=O)c2c(nc([N+](=O)[O-])n2C)n(C)c1=O`, the growth inhibition is 2% in assay [1] (setting [7]); 48% in assay [1] (setting [8]); 74.6% (active) in assay [1] (at 50.0 µM); 9% in assay [2] (setting [7]); 39% in assay [2] (setting [8]); 63.8% in assay [2] (at 50.0 µM). Also, the growth inhibition in assay [3] (setting [7]) is 4%; in assay [3] (setting [8]), 39%; in assay [3] (at 50.0 µM) it was 76.9% (active); in assay [4] (setting [7]) it was -2%; in assay [4] (setting [8]), 18%; in assay [4] (at 50.0 µM), 45.6%. Moreover, the growth inhibition in assay [5] (setting [7]) is 12%; in assay [5] (setting [8]) it was 75% (active); in assay [5] (at 50.0 µM), 79.3% (active); in assay [6] (setting [7]) it was 0%; in assay [6] (setting [8]), 41%; in assay [6] (at 50.0 µM) it was 68%.
As to `COc1ccc(SC2=C(N(C)C(C)=O)C(=O)c3ccccc3C2=O)cc1`, the growth inhibition is 98% (active) in assay [1] (setting [7]); 99% (active) in assay [1] (setting [8]); 99.5% (active) in assay [1] (at 50.0 µM); 97% (active) in assay [2] (setting [7]); 100% (active) in assay [2] (setting [8]); 99.7% (active) in assay [2] (at 50.0 µM). Besides, the growth inhibition in assay [3] (setting [7]) was 97% (active); in assay [3] (setting [8]) it was 100% (active); in assay [3] (at 50.0 µM) it was 99.7% (active); in assay [4] (setting [7]), 95% (active); in assay [4] (setting [8]), 99% (active); in assay [4] (at 50.0 µM), 99.7% (active). The growth inhibition in assay [6] (setting [7]) is 98% (active); in assay [6] (setting [8]), 99% (active); in assay [6] (at 50.0 µM) it was 99.6% (active).
`CC(C)SC(=S)Nc1ccc(Cl)cc1`: the growth inhibition in assay [1] (setting [7]) is -5%; in assay [1] (setting [8]), 92% (active); in assay [1] (at 50.0 µM), 97.8% (active); in assay [2] (setting [7]), -1%; in assay [2] (setting [8]), 98% (active); in assay [2] (at 50.0 µM), 99% (active). Moreover, the growth inhibition in assay [3] (setting [7]) was 8%; in assay [3] (setting [8]) it was 88% (active); in assay [3] (at 50.0 µM) it was 97% (active); in assay [4] (setting [7]) it was -18%; in assay [4] (setting [8]), 64%; in assay [4] (at 50.0 µM) it was 96.8% (active). Further, the growth inhibition in assay [5] (setting [7]) was 0%; in assay [5] (setting [8]), 91% (active); in assay [5] (at 50.0 µM) it was 99% (active); in assay [6] (setting [7]), 5%; in assay [6] (setting [8]) it was 96% (active); in assay [6] (at 50.0 µM), 98.9% (active).
On to `CCOC(=O)CSc1c(C(=O)OCC)c(=O)n(-c2ccccc2)c(=S)n1-c1ccccc1`, for which the growth inhibition in assay [1] (setting [7]) is 60%; in assay [1] (setting [8]) it was 90% (active); in assay [1] (at 50.0 µM) it was 85.2% (active); in assay [2] (setting [7]) it was 44%; in assay [2] (setting [8]) it was 89% (active); in assay [2] (at 50.0 µM) it was 87.2% (active). For the same compound, the growth inhibition in assay [3] (setting [7]) is 75% (active); in assay [3] (setting [8]), 94% (active); in assay [3] (at 50.0 µM) it was 87.8% (active); in assay [4] (setting [7]) it was 54%; in assay [4] (setting [8]), 91% (active); in assay [4] (at 50.0 µM), 80.8% (active). Further, the growth inhibition in assay [5] (setting [7]) is 31%; in assay [5] (setting [8]), 90% (active); in assay [5] (at 50.0 µM), 85.8% (active); in assay [6] (setting [7]), 74% (active); in assay [6] (setting [8]), 89% (active); in assay [6] (at 50.0 µM) it was 81.8% (active).

For the origin of these results see PubChem BioAssay (NCI).
